From the supplement of paper PMC10849652
Targets with a hit are over-represented here; the source holds about 8,800 in all. About 0.5% of all pairs of compound and target were hits.

Tests used:
Test in all cases: log2 fold change, soluble protein after heating vs DMSO (PISA); higher = thermal stabilisation; K562 lysate, 10 uM; active = over 0.2 and 3.5 SD of the protein, either way, in both replicates (recomputed)
alvocidib = compound: CN1CC[C@H](c2c(O)cc(O)c3c(=O)cc(-c4ccccc4Cl)oc23)[C@H](O)C1 [alvocidib]
How it was run: (§1)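 Values give the log-two fold change in thermal stability against solvent controls, from duplicates. Crude K562 extract at 1 mg/mL protein, made by dounce homogenisation in PBS pH 7.4 with 1 mM MgCl2, was treated with 10 μM compound for 30 min. After 3 min heating across 48°C-58°C, aliquots were pooled, adjusted to 0.5% NP-40 at 4°C and centrifuged at 21,000xg for 90 min. The supernatant was measured by TMTpro 16plex LC-MS/MS with channel sums equalised.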

Tubastatin A = compound: CN1CCc2c(c3ccccc3n2Cc2ccc(C(=O)NO)cc2)C1 [Tubastatin A]
How it was run: as §1

[1] = compound: CNC(=O)C1=CC=CC=C1NC2=NC(=NC=C2Cl)NC3=C(C=C(C=C3)N4CCOCC4)OC
How it was run: as §1

defactinib = compound: CNC(=O)c1ccc(Nc2ncc(C(F)(F)F)c(NCc3nccnc3N(C)S(C)(=O)=O)n2)cc1 [defactinib]
How it was run: as §1

[2] = compound: CNc1nc(-c2ccc3c(N)n[nH]c3c2)cc(N2C[C@@H](C(=O)NC3CCCCC3)CC[C@H]2C)n1
How it was run: as §1

encorafenib = compound: COC(=O)N[C@@H](C)CNc1nccc(-c2cn(C(C)C)nc2-c2cc(Cl)cc(NS(C)(=O)=O)c2F)n1 [encorafenib]
How it was run: as §1

[3] = compound: COC(=O)[C@H](CCSC)NC(=O)C1=C(C=C(C=C1)NC[C@H](CS)N)C2=CC=CC=C2
How it was run: as §1

[4] = compound: COc1cc2nc(-c3cc(F)ccc3O)nc(N[C@@H]3CNC[C@H]3C(C)(C)O)c2cc1OC
How it was run: as §1

alisertib = compound: COc1cc(Nc2ncc3c(n2)-c2ccc(Cl)cc2C(c2c(F)cccc2OC)=NC3)ccc1C(=O)O [alisertib]
How it was run: as §1

gefitinib = compound: COc1cc2ncnc(Nc3ccc(F)c(Cl)c3)c2cc1OCCCN1CCOCC1 [gefitinib]
How it was run: as §1

Measured: log2 fold change

GYPA (UniProt P02724)
UniProt P02724, sequence (P02724 whole entry, looked up): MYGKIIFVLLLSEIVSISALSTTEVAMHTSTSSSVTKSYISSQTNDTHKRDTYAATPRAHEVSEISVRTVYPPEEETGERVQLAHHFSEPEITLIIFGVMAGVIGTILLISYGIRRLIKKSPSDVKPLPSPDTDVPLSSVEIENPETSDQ
inactive: alvocidib 0.311 | Tubastatin A 0.068 | [1] 0.005 | defactinib 0.063 | [2] 0.207 | encorafenib -0.004 | [3] -0.015 | [4] 0.06

HMGN5 (UniProt Q5JSK9)
inactive: encorafenib 0.055 | [3] -0.111 | alisertib 0.049 | [4] 0.055 | gefitinib 0.063

KDM5B isoform 2 (UniProt Q9UGL1)
UniProt Q9UGL1, sequence (Q9UGL1 whole entry, looked up): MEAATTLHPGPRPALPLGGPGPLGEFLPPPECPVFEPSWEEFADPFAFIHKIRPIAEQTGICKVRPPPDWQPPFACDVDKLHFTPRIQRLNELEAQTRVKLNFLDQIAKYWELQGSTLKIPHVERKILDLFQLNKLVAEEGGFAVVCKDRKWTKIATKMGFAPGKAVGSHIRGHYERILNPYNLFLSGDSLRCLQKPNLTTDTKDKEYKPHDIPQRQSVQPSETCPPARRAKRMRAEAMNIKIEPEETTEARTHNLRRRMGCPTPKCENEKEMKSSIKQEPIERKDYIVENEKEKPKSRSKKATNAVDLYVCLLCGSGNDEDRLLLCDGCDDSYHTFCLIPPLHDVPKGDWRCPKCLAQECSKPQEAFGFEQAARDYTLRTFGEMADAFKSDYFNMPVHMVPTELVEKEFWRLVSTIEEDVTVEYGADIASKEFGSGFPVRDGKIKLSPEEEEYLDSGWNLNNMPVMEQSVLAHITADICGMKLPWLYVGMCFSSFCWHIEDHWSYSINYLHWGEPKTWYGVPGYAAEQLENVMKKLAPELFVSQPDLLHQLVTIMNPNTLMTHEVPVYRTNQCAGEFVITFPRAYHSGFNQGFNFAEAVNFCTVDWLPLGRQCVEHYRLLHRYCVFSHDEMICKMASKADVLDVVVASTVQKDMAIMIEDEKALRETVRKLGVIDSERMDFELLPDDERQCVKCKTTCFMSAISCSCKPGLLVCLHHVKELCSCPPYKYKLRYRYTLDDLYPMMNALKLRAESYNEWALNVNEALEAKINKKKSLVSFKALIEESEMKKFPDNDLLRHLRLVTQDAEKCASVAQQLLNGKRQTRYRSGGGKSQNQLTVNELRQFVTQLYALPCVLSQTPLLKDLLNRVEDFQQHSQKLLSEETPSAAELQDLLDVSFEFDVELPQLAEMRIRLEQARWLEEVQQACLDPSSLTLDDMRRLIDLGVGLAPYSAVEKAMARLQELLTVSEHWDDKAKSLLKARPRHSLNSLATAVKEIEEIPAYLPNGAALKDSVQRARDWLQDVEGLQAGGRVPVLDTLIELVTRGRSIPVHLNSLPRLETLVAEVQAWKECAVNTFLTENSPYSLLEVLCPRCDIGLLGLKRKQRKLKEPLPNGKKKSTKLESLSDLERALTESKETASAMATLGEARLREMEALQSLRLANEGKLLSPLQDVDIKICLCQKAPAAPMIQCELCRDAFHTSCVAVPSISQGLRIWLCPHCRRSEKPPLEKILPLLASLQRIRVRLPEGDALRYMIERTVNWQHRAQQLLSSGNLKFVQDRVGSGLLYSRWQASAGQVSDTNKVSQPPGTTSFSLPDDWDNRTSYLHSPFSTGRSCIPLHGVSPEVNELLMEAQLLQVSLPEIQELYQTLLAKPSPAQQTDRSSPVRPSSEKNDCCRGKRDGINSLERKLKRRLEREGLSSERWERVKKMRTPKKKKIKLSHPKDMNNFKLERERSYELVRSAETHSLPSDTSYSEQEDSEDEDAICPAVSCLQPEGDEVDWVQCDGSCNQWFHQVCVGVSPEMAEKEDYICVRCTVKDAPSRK
inactive: alvocidib -0.048 | Tubastatin A 0.021 | [1] -0.007 | defactinib 0.08 | [2] 0.307 | encorafenib -0.094 | [3] 0.075 | [4] 0.014

ITGB1BP2 (UniProt Q9UKP3)
inactive: alvocidib -0.116 | defactinib -0.112 | [2] -0.018 | encorafenib -0.137 | [3] 0.044

HTT (UniProt P42858)
inactive: alvocidib 0 | Tubastatin A -0.195 | [1] 0.022 | defactinib 0.048 | [2] -0.043 | encorafenib 0.008 | [3] -0.003 | alisertib -0.005 | gefitinib -0.032

HNRNPM (UniProt M0R019)
inactive: defactinib -0.112

GTPBP6 (UniProt O43824)
inactive: alvocidib 0.046 | defactinib 0.163 | [2] 0.673 | encorafenib -0.076 | [3] 0.235

HECW2 (UniProt Q9P2P5)
UniProt Q9P2P5, sequence (Q9P2P5 whole entry, looked up): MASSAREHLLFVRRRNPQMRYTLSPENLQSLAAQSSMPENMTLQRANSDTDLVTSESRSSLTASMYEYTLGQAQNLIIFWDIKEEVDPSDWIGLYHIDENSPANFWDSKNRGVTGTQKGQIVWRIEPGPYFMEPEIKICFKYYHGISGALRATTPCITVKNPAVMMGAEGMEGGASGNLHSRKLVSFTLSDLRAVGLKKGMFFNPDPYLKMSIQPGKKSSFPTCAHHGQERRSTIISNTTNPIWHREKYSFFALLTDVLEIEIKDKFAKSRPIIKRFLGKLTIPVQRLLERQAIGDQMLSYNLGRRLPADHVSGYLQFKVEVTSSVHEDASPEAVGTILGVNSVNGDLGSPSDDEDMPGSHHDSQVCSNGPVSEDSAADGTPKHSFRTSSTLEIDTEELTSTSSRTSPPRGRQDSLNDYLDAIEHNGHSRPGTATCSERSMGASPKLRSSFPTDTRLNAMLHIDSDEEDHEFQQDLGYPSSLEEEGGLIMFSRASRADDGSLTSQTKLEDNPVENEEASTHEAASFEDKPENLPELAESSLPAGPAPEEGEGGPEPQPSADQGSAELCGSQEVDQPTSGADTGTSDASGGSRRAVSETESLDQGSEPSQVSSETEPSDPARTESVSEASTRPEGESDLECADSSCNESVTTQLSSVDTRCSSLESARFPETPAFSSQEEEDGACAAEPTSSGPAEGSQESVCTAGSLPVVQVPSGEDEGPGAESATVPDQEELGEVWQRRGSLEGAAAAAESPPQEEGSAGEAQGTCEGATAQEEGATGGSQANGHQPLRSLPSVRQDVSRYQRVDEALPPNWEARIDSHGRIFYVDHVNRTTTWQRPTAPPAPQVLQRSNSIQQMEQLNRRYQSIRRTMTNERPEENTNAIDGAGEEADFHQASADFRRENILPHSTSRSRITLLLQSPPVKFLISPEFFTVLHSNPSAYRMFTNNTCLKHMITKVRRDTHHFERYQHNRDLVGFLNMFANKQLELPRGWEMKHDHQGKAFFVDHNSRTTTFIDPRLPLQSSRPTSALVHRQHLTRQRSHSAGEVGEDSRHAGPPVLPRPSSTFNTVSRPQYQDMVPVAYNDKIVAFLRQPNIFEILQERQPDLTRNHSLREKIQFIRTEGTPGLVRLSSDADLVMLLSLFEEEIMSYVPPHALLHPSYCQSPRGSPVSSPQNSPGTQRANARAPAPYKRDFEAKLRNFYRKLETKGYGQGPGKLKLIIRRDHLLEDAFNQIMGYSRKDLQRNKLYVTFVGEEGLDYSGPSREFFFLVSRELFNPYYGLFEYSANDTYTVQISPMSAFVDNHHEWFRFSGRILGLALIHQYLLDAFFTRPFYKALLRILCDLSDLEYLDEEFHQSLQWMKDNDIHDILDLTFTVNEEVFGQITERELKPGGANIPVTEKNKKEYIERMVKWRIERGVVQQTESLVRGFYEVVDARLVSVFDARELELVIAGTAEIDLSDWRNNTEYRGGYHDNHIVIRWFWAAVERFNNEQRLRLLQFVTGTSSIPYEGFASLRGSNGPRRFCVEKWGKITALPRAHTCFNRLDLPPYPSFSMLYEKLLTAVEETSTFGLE
inactive: Tubastatin A -0.002 | [1] 0.102 | defactinib -0.087 | [2] -0.099 | encorafenib 0 | [3] 0.153 | alisertib 0.114 | gefitinib 0.117

ISL2 (UniProt Q96A47)
inactive: alvocidib 0.36 | Tubastatin A 0.032 | [1] -0.042 | [2] 0.025

JAK3 (UniProt P52333)
UniProt P52333, sequence (P52333 whole entry, looked up): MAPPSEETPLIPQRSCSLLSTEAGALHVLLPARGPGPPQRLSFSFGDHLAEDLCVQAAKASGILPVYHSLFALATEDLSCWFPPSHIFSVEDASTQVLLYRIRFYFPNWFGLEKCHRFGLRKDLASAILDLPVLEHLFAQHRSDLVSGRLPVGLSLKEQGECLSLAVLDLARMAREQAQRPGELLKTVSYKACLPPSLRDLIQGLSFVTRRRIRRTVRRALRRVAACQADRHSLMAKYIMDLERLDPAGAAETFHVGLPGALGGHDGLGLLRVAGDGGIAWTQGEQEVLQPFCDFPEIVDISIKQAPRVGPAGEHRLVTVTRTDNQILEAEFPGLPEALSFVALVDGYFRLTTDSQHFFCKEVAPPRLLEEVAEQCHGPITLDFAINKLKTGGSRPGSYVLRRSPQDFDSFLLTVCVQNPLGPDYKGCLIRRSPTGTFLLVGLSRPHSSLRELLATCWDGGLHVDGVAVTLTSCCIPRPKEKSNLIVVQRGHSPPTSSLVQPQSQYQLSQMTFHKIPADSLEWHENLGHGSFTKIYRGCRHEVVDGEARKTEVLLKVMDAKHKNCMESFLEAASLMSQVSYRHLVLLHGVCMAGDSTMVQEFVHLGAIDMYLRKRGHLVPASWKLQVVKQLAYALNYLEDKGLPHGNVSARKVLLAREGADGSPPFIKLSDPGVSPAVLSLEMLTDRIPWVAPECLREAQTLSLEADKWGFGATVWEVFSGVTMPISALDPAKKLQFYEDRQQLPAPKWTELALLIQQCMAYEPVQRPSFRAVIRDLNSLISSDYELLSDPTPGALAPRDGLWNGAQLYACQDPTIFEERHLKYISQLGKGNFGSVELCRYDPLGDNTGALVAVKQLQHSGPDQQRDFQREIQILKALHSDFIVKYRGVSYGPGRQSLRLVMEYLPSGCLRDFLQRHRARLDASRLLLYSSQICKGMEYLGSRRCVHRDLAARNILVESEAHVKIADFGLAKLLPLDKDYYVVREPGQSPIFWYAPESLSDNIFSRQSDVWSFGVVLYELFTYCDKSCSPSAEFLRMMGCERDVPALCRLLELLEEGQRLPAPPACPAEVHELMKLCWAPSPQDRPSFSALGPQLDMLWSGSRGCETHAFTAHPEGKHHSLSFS
inactive: alvocidib 0.254 | defactinib 0.06 | [4] -0.041

HNRNPD (UniProt D6RF44)
inactive: alisertib -0.006 | gefitinib -0.014

IPP (UniProt Q9Y573)
inactive: alvocidib 0.001 | Tubastatin A -0.075 | [1] -0.07 | defactinib 0.016 | [2] 0.029 | encorafenib -0.138 | [3] -0.171 | [4] 0.06

IMPDH2 (UniProt H0Y4R1)
inactive: alvocidib -0.12 | defactinib 0.101 | [2] 0.014 | encorafenib -0.014 | alisertib -0.038 | [4] -0.035 | gefitinib 0.052
active: Tubastatin A -0.554 | [3] -0.505

HECTD4 (UniProt J3KPF0)
inactive: alvocidib -0.027 | Tubastatin A -0.075 | [1] 0.001 | defactinib 0.012 | [2] -0.017 | encorafenib -0.072 | [3] 0.146 | alisertib 0.013 | [4] 0.045 | gefitinib -0.043

HYDIN (UniProt Q4G0P3)
inactive: Tubastatin A -0.041 | defactinib 0.045 | [2] 0.414 | encorafenib 0.172 | [3] -0.02 | [4] -0.154

GSK3B isoform 2 (UniProt P49841)
inactive: alvocidib 0.518 | Tubastatin A -0.077 | [1] 0.015 | defactinib 0.562 | [2] 0.114 | encorafenib 0.425 | [3] -0.114 | [4] 0 | gefitinib 0.029

HSPBAP1 (UniProt Q96EW2)
active: [2] -0.547
inactive: alvocidib -0.094 | Tubastatin A -0.139 | [1] 0.02 | encorafenib 0.097 | [3] -0.154 | alisertib -0.113 | [4] -0.104 | gefitinib -0.005

GNB4 (UniProt Q9HAV0)
inactive: alvocidib -0.114 | Tubastatin A -0.002 | [1] -0.091 | [2] 0.01 | encorafenib -0.01 | [3] 0.141 | alisertib -0.168 | [4] 0.095
active: gefitinib -0.364

IRS2 (UniProt Q9Y4H2)
inactive: alvocidib -0.301 | Tubastatin A -0.254 | [1] -0.02 | [2] 0.275 | alisertib 0.068 | [4] 0.004 | gefitinib 0.08

H3-3A (UniProt P84243)
inactive: alvocidib 0.021 | [1] 0.063 | defactinib -0.04 | encorafenib 0.132 | [3] -0.034 | [4] -0.032

GPLD1 (UniProt P80108)
inactive: [2] -0.452

HOMER3 (UniProt Q9NSC5)
inactive: alvocidib -0.066 | [4] 0.069

HMGCL (UniProt P35914)
UniProt P35914, sequence (P35914 whole entry, looked up): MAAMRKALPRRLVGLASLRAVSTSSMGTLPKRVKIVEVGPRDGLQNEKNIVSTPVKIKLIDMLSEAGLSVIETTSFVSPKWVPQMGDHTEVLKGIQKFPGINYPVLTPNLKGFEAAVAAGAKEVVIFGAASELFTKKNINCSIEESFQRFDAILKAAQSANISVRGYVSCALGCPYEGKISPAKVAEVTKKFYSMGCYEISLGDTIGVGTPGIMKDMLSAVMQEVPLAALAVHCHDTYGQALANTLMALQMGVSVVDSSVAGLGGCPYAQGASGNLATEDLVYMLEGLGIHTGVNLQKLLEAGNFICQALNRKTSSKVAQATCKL
inactive: alvocidib 0.013 | Tubastatin A -0.012 | [1] -0.015 | defactinib 0.059 | [2] 0.055 | encorafenib 0.032 | [3] -0.102 | alisertib -0.031 | [4] -0.016 | gefitinib -0.021

HNRNPM (UniProt M0QZM1)
inactive: defactinib 0.073 | [2] 0.128 | encorafenib 0.006 | [3] -0.025

HMGA1 isoform 2 (UniProt P17096)
inactive: alvocidib 0.289 | Tubastatin A 0.102 | [1] 0.085 | [2] 0.034 | alisertib -0.255 | [4] -0.038 | gefitinib -0.442

ITPRIP (UniProt Q8IWB1)
inactive: [2] -0.268
active: [1] 0.994

HDAC3 (UniProt E7ESJ6)
inactive: [4] -0.005

ITPR2 (UniProt Q14571)
inactive: Tubastatin A -0.03 | [1] 0.074 | [2] 0.239 | alisertib 0.001 | [4] 0.234 | gefitinib -0.019

ITM2B (UniProt Q9Y287)
UniProt Q9Y287, sequence (Q9Y287 whole entry, looked up): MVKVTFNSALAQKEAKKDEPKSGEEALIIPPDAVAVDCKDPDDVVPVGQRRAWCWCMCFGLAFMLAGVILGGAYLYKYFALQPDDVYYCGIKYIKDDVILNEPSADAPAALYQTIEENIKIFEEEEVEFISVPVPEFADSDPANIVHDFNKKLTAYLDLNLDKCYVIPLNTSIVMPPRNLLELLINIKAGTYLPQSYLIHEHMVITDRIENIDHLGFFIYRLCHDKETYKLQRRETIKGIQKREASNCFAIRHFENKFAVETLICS
inactive: alvocidib 0.015 | Tubastatin A 0.007 | [1] 0.037 | defactinib 0.16 | [2] 0.074 | alisertib 0.006 | gefitinib 0.008
